The structures appear in SMILES notation. For some assays here: Entries with a potency or affinity are not part of this list.

For ten molecules, Percent Effect results are on record in ChEMBL document CHEMBL3988442, “University of Dundee, Small-Polar-MMV Screening Library” (2021).

Holding throughout (design): scale not given: direction of the effect not stated beside the values
For experiment [1], the target named is Protein translocase subunit SecA (Escherichia coli (strain K12)) (UniProt P10408). The experiment is described as follows: Assay to Identify E. coli SecA ATPase Inhibitors. Type of experiment: functional. To be noted: 30 µM.
Experiment [2] addresses T1, Ubiquitin-activating enzyme e1, putative (Leishmania donovani (strain BPK282A1)) (UniProt E9BSI1).
T1 sequence (whole entry): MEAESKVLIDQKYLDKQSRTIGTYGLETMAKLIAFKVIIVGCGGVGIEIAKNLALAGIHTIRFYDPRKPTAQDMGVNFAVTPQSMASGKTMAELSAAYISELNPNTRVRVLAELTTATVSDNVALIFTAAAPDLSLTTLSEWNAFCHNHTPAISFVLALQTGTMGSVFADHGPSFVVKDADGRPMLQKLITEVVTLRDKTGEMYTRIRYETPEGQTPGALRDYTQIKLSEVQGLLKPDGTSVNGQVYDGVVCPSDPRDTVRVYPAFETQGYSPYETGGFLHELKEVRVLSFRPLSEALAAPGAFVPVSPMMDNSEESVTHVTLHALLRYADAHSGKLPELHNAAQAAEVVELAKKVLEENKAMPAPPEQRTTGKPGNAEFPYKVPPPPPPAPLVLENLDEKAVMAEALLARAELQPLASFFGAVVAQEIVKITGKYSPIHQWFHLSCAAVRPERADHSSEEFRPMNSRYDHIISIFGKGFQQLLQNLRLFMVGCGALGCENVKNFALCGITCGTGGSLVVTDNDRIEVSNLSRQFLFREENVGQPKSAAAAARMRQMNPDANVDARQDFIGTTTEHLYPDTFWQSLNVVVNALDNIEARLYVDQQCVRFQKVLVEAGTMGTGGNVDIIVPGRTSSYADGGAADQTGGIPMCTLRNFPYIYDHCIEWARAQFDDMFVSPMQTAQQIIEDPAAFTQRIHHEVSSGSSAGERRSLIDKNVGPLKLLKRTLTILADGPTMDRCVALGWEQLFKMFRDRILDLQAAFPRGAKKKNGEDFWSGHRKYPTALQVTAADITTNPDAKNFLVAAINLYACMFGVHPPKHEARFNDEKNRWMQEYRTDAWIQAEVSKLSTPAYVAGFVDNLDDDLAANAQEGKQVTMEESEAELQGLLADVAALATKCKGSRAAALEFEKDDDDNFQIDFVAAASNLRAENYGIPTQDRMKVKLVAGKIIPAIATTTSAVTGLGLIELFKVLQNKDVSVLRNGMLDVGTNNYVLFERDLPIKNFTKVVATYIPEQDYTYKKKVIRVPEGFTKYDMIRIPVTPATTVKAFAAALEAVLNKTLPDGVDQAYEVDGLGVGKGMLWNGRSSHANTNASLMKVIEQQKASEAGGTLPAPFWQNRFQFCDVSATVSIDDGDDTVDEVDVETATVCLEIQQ
The experiment in a line: Leishmania donovani Ubiquitin Activating Enzyme (LdE1). Type of experiment: functional. The note with it: 30 µM.

The target of experiment [3] is AMP-activated protein kinase, AMPK (Homo sapiens) (UniProt P54646+O43741+P54619+Q9UGJ0+Q9Y478+Q13131+Q9UGI9). The experiment in a line: AMP-dependent Kinase enzyme assay. An in vitro enzyme assay that detects ADP turnover that is directly proportional to AMPK activity. This uses naive AMPK that is activated during the assay with MK-8722. To be noted: 30 µM. The experiment is classed as functional.

Experiment [4] deals with Sialic acid-binding Ig-like lectin 9 (Homo sapiens) (UniProt Q9Y336). The experiment is described as follows: Hs-Siglec9 ALPHAscreen SOP 20170721. To be noted: 10 µM. (Bead proximity is the source of the signal in Alpha formats.)
Another experiment concerns Trypanosoma cruzi. The experiment is described as follows: Trypanosoma cruzi phosphomannomutase and mannose-1-phosphate guanylyltransferase assay. Type of experiment: functional. To be noted: 10 µM.
For experiment [5], the target named is T2, Arginase-2, mitochondrial (Homo sapiens) (UniProt P78540).
T2 sequence (whole entry): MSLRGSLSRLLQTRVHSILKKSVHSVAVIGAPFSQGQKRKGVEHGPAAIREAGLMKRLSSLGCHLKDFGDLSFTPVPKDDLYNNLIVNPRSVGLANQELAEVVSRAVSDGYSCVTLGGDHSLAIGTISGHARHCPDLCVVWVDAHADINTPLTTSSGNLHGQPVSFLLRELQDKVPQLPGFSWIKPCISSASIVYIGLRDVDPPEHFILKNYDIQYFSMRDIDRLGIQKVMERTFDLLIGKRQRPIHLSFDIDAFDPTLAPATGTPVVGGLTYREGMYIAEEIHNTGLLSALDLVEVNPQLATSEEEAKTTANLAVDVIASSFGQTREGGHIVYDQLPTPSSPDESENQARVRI
The experiment is described as follows: in vitro enzyme assay to detect the production of urea directly proportional to the activity of Arginase II. Further: in the data most compounds retested in dose-response had high values. Type of experiment: functional. To be noted: 33.3 µM.

For experiment [6], the target named is T3, Proteasome subunit beta (Trypanosoma cruzi) (UniProt O96673).
T3 sequence (whole entry): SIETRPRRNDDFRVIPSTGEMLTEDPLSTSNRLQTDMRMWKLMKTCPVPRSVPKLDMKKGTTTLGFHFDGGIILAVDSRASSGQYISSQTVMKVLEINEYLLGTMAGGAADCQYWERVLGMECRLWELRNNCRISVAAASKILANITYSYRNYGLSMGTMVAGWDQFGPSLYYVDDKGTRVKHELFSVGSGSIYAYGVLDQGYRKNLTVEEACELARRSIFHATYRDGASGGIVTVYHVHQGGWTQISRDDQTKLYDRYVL
The experiment is described as follows: Trypanosoma cruzi proteasome chymotrypsin-like activity (TcProtChymo) assay. Further: in the data most compounds retested in dose-response had high values. To be noted: 9.37 µM. Type of experiment: functional.

The species entered for the next experiment is Homo sapiens. The experiment in a line: To identify inhibition of the IFN signalling (Jak-Stat) pathway via expression of an eGFP reporter gene under the control of an IFN-stimulated response element (ISRE) containing MxA promoter. The note with it: 30 µM. Type of experiment: functional. (In general: In a reporter assay the amount or activity of a reporter protein is the signal.)

Experiment [7] concerns the target T4, Tyrosyl-tRNA synthetase, putative (Trypanosoma cruzi (strain CL Brener)) (UniProt Q4DSP6).
T4 sequence (whole entry): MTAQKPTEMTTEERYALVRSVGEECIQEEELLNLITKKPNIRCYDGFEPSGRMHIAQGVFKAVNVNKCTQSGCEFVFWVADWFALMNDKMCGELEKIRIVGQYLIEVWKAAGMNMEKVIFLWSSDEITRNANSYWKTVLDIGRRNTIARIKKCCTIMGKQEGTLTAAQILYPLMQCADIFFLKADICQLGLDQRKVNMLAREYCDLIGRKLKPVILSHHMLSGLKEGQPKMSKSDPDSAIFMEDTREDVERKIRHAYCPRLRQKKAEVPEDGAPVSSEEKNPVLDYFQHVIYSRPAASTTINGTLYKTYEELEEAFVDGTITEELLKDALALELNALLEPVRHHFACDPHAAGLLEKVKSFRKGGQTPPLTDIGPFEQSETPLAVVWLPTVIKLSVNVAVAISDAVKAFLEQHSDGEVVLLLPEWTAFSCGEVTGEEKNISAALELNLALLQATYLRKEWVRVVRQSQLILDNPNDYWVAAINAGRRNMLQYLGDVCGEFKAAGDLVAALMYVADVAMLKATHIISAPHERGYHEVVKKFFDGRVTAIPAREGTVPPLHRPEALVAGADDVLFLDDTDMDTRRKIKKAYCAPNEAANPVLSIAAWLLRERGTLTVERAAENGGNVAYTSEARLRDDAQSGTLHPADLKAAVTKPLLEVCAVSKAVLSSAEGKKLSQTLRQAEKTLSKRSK
The experiment in a line: Trypanosoma cruzi tyrosyl tRNA synthetase (TcYRS) _High Tyrosine SOP. Further: in the data most compounds retested in dose-response had high values. Type of experiment: functional. The note with it: 30 µM.

For experiment [8], the target named is T4, Tyrosyl-tRNA synthetase, putative (Trypanosoma cruzi (strain CL Brener)). The experiment is described as follows: Trypanosoma cruzi tyrosyl tRNA synthetase (TcYRS) SOP. Type of experiment: functional. The note with it: 30 µM.
Experiment [9] concerns the target Chromo domain-containing protein 1 (Saccharomyces cerevisiae (strain ATCC 204508 / S288c) (Baker's yeast)) (UniProt P32657). The experiment is described as follows: ScCHD-1 Enzyme Inhibition Assay. Further: in the data most compounds retested in dose-response had high values. The experiment is classed as functional. The note with it: 30 µM.

Sequence of Protein translocase subunit SecA (Escherichia coli (strain K12)) (P10408 whole entry): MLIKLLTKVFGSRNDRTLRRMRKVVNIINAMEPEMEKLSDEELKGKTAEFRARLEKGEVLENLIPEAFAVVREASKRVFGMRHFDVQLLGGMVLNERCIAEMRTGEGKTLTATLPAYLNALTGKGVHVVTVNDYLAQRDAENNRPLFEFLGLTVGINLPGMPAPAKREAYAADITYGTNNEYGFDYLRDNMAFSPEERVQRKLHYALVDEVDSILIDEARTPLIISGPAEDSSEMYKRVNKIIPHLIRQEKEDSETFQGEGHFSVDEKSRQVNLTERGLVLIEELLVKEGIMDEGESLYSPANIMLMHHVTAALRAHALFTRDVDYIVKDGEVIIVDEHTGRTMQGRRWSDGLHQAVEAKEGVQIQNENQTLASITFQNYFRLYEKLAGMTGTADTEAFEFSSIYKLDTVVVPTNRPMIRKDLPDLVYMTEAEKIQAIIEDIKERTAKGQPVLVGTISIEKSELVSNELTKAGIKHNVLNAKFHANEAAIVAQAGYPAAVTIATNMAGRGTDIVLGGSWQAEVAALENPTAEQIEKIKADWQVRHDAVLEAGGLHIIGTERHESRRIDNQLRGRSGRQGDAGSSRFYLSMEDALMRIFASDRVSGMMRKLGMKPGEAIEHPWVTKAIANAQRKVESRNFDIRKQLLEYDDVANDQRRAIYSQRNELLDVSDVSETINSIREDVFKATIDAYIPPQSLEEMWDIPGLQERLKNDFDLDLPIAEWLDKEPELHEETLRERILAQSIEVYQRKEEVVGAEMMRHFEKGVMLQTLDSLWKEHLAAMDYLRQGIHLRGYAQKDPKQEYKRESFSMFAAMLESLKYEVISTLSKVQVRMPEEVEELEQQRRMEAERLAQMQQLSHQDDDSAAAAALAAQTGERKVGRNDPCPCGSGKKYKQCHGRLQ
Sequence of Sialic acid-binding Ig-like lectin 9 (Homo sapiens) (Q9Y336 whole entry): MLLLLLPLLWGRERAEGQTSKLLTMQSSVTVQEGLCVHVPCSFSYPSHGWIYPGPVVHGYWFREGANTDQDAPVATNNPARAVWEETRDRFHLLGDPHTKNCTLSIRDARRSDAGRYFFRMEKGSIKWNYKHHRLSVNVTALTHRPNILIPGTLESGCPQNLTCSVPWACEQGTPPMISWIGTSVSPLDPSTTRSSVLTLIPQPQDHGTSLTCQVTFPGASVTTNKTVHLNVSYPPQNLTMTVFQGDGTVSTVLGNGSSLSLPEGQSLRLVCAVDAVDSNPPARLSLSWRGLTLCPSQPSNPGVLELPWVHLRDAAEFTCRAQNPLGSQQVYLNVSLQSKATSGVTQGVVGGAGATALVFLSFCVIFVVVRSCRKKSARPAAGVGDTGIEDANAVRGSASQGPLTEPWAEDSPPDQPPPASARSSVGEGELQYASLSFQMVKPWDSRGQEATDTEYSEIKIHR
Sequence of Chromo domain-containing protein 1 (Saccharomyces cerevisiae (strain ATCC 204508 / S288c) (Baker's yeast)) (P32657 whole entry, the tested form may be a part): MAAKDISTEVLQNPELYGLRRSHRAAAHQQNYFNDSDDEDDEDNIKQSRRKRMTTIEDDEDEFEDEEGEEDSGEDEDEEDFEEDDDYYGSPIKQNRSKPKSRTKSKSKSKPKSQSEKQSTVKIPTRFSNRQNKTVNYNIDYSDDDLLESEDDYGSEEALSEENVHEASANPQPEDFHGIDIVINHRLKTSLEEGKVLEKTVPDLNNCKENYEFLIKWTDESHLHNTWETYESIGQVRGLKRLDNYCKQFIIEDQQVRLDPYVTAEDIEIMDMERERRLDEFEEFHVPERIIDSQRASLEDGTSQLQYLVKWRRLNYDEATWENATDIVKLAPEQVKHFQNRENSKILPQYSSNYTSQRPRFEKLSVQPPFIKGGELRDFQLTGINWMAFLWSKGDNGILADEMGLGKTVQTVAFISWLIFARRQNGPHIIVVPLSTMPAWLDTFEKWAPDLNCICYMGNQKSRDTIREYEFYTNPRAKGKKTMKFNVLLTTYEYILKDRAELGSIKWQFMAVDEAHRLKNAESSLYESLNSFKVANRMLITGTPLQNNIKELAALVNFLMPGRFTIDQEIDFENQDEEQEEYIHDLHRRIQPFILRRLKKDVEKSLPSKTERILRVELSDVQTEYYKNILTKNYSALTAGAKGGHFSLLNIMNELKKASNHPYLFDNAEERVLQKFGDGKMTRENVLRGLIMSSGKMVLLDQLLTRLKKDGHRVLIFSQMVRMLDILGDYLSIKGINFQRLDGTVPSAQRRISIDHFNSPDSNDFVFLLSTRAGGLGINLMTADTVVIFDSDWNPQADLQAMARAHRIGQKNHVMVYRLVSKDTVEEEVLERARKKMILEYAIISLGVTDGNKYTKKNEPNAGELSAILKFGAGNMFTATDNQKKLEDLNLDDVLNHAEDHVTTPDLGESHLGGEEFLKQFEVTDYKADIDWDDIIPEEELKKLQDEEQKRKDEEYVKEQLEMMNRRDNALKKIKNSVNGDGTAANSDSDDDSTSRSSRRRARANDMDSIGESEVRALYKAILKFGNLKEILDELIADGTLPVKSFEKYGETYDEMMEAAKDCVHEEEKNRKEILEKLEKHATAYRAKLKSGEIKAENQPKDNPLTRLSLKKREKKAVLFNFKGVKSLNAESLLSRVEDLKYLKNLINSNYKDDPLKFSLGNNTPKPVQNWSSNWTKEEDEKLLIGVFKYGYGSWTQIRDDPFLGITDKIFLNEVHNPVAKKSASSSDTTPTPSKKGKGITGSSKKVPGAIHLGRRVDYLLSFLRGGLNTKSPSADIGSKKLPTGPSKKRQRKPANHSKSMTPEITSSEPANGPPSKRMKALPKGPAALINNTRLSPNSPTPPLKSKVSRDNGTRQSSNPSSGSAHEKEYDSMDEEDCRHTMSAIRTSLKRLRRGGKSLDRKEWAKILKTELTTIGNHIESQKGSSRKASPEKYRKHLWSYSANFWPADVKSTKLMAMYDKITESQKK

`CCCc1nc(CN2CCOC(CNc3cccnn3)C2)cs1` (stereo not given): the Percent Effect in experiment [1] was -3.31%; in [2], 2.7%; in [3] it was -3.87%; in experiment [4], 5.09%; with Trypanosoma cruzi, -0.849%; in [5], -5.61%. In addition, the Percent Effect in experiment [6] is 10.3%; in the experiment listed under Homo sapiens, 7.16%; in experiment [7] it was 14.3%; in experiment [8] it was 30.9%; in experiment [9] it was -7.47%.
As for `CCN(Cc1ccc2c(c1)OCO2)C(=O)c1ccc(C)[nH]c1=O`, the Percent Effect in [1] is -4.38%; in [2] it was 13.2%; in experiment [3] it was -8.05%; in [4], -3.99%; in the experiment on Trypanosoma cruzi it was 11.5%; in [5], -1.92%. The Percent Effect in experiment [6] was 11.9%; in the experiment filed under Homo sapiens, 15.1%; in experiment [7], 10.3%; in experiment [8], 19.5%; in [9], -15.7%.
With `COc1ncccc1NC(=O)N1CCC(CNC(C)=O)CC1`, the Percent Effect in experiment [1] is -3.02%; in experiment [2] it was 5.33%; in experiment [3], -2.93%; in experiment [4], 4.72%; in the experiment on Trypanosoma cruzi it was 3.02%; in [5], 3.12%. The Percent Effect in experiment [6] was 7.5%; in the experiment filed under Homo sapiens it was 20.5%; in experiment [7] it was 4.92%; in [8], 13.6%; in [9], -8%.
Consider `Cc1nc(C)n(CC2CN(CCc3ccncc3)CCO2)n1` (stereo not given), for which the Percent Effect in experiment [1] is -1.44%; in experiment [2], 5.48%; in [3], 1.35%; in experiment [4], 6.79%; with Trypanosoma cruzi it was 0.979%; in experiment [5], 3.64%. Also, the Percent Effect is 10.3% in [6]; 16.9% in the experiment filed under Homo sapiens; 4.3% in experiment [7]; 10% in [8]; -5.67% in experiment [9].
Regarding `CC(C)(C)c1nc(CN2CCCC(Cn3cncn3)C2)cs1` (stereo not given), the Percent Effect was -0.434% in experiment [1]; 21.6% in experiment [2]; -0.165% in experiment [3]; -3.27% in experiment [4]; 5% with Trypanosoma cruzi; -17.6% in [5]. Moreover, the Percent Effect is 10.6% in experiment [6]; 3.9% in the experiment listed under Homo sapiens; 1.48% in experiment [7]; 18.5% in experiment [8]; -8.38% in experiment [9].
On to `CC(C)(C)n1cc(C(=O)N2CCCN(Cc3cccs3)CC2)cn1`, for which the Percent Effect is -1.01% in [1]; 5.26% in experiment [2]; 3.41% in experiment [3]; 2.97% in experiment [4]; -3.57% with Trypanosoma cruzi; 3.45% in [5]. Moreover, the Percent Effect in [6] was 9.19%; in the experiment listed under Homo sapiens it was 14.5%; in experiment [7] it was 1.47%; in experiment [8], 9.76%; in experiment [9], -2.3%.
As for `Cc1nc(C)n(C2CCCN(C(=O)COCc3ccccc3)C2)n1` (stereo not given), the Percent Effect is -0.388% in experiment [1]; 0% in [2]; 25.2% in experiment [3]; 9.37% in [4]; 2.25% with Trypanosoma cruzi; 1.78% in experiment [5]. Besides, the Percent Effect in experiment [6] is -4.22%; in the experiment filed under Homo sapiens, 4.38%; in [7], 3.88%; in [8], 12.2%; in [9], -7.13%.
As for `COCCNC(=O)[C@H]1CN(Cc2scnc2C)C[C@H]2OCC[C@@H]12`, the Percent Effect in [1] was -3.71%; in [2], 5.48%; in experiment [3], 0.0499%; in experiment [4] it was 5.36%; with Trypanosoma cruzi it was 3.77%; in experiment [5], 1.2%. Further, the Percent Effect in experiment [6] was found to be 1.11%; in the experiment listed under Homo sapiens, 4.51%; in experiment [7], 5.21%; in experiment [8], 16.1%; in experiment [9], 1.51%.
On to `CC1(C)CC(N2Cc3nc(N)ncc3C2=O)CC(C)(C)N1`, for which the Percent Effect in experiment [1] was 0.646%; in experiment [2] it was 10.4%; in experiment [3], -3.77%; in [4], 8.41%; in the experiment with Trypanosoma cruzi, 4.23%; in experiment [5], -35.9%. Besides, the Percent Effect is 10.7% in experiment [6]; 11% in the experiment listed under Homo sapiens; 6.45% in experiment [7]; 21% in [8]; -5.13% in [9].
Turning to `O=C(c1cccn1Cc1cccs1)N1CCN(C2CC2)CC1`, the Percent Effect is -4.51% in experiment [1]; 0% in experiment [2]; 3.71% in experiment [3]; 11% in [4]; 8.05% with Trypanosoma cruzi; 0% in experiment [5]. Besides, the Percent Effect was 11.3% in experiment [6]; -0.305% in the experiment listed under Homo sapiens; 6.8% in experiment [7]; 14.6% in experiment [8]; -8.6% in experiment [9].
